Where “and” joins values, the source holds several entries; their conditions need not be identical. Equal values may be shown once. Hit rate of the full screen: of about 5,500 compounds, about 2,000 (36%) were called active. Roughly 18% stayed inconclusive and do not appear here. Rule as the data show it: active = normalized growth mostly below about 0.91 (no sharp cut-off); inconclusive = no clear call, values can overlap the other calls; inactive = mostly above about 0.92. The list shows a part of the results.
Assay: chemical genetic growth profiling, strain panel (AID 1159580);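 also: tested at 20 µM; growth read once vehicle control cultures reached saturation at 30 °C; 1 = growth at the plate median or of vehicle wells; lower values mean less growth of the strain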
Settings: growth OD

Measured: normalized growth

ClC1=C(Cl)C2(Cl)C3C4CC(C5OC45)C3C1(Cl)C2(Cl)Cl (configuration not stated)
inactive: S. cerevisiae deletion strains, locus YAL013W, strain DEP1, stronger effect = lower value 0.992 | S. cerevisiae deletion strains, locus YBR021W, strain FUR4, stronger effect = lower value 0.948 and 0.959 | S. cerevisiae deletion strains, locus YBR229C, strain ROT2, stronger effect = lower value 0.997 and 1 | S. cerevisiae deletion strains, locus YCL029C, strain bik1, stronger effect = lower value 0.967 and 1.02 | S. cerevisiae deletion strains, locus YDL035C, strain GPR1, stronger effect = lower value 0.981 and 0.974 | S. cerevisiae deletion strains, locus YDL074C, strain BRE1, stronger effect = lower value 1.03 | S. cerevisiae deletion strains, locus YDL101C, strain DUN1, stronger effect = lower value 0.993 and 1 | S. cerevisiae deletion strains, locus YDL134C, strain PPH21, stronger effect = lower value 0.998 and 0.988 | S. cerevisiae deletion strains, locus YDL185W, strain tfp1, stronger effect = lower value 0.996 and 1.03 | S. cerevisiae deletion strains, locus YDL192W, strain arf1, stronger effect = lower value 0.986 and 1.01 | S. cerevisiae deletion strains, locus YDR101C, strain arx1, stronger effect = lower value 0.973 and 1.01 | S. cerevisiae deletion strains, locus YDR150W, strain NUM1, stronger effect = lower value 1 and 0.976 | S. cerevisiae deletion strains, locus YDR162C, strain NBP2, stronger effect = lower value 0.999 and 0.969 | S. cerevisiae deletion strains, locus YDR318W, strain mcm21, stronger effect = lower value 0.983 and 1.01 | S. cerevisiae deletion strains, locus YDR388W, stronger effect = lower value 0.97 and 1.01 | S. cerevisiae deletion strains, locus YDR502C, strain sam2, stronger effect = lower value 0.983 and 1 | S. cerevisiae deletion strains, locus YEL061C, strain CIN8, stronger effect = lower value 1 | S. cerevisiae deletion strains, locus YER110C, stronger effect = lower value 0.971 and 1.02 | S. cerevisiae deletion strains, locus YER155C, strain BEM2, stronger effect = lower value 0.982 and 1.01 | S. cerevisiae deletion strains, locus YER167W, strain BCK2, stronger effect = lower value 0.976 and 0.99 | S. cerevisiae deletion strains, locus YGL078C, strain dbp3, stronger effect = lower value 0.978 and 1.01 | S. cerevisiae deletion strains, locus YGL086W, strain mad1, stronger effect = lower value 0.983 and 1.01 | S. cerevisiae deletion strains, locus YGL248W, strain PDE1, stronger effect = lower value 1 and 1.01 | S. cerevisiae deletion strains, locus YGR078C, strain PAC10, stronger effect = lower value 1 and 1.01 | S. cerevisiae deletion strains, locus YGR135W, strain pre9, stronger effect = lower value 0.988 and 0.995 | S. cerevisiae deletion strains, locus YGR229C, strain SMI1, stronger effect = lower value 0.971 | S. cerevisiae deletion strains, locus YGR252W, strain gcn5, stronger effect = lower value 0.968 and 0.972 | S. cerevisiae deletion strains, locus YHR030C, strain SLT2, stronger effect = lower value 0.99 and 1.04 and 1.01 | S. cerevisiae deletion strains, locus YHR079C, strain IRE1 (second series), stronger effect = lower value 0.971 and 1.01 | S. cerevisiae deletion strains, locus YHR079C, strain IRE1, stronger effect = lower value 1.01 | S. cerevisiae deletion strains, locus YHR094C, strain hxt1, stronger effect = lower value 0.974 and 1.01 | S. cerevisiae deletion strains, locus YHR129C, strain ARP1, stronger effect = lower value 0.998 and 1.02 | S. cerevisiae deletion strains, locus YHR200W, strain rpn10, stronger effect = lower value 0.978 and 1.02 | S. cerevisiae deletion strains, locus YIL066C, strain RNR3, stronger effect = lower value 1 and 0.968 | S. cerevisiae deletion strains, locus YIL073C, strain SPO22, stronger effect = lower value 0.919 and 1.08 | S. cerevisiae deletion strains, locus YIL125W, strain kgd1, stronger effect = lower value 0.985 and 1.01 | S. cerevisiae deletion strains, locus YIR030C, strain dcg1, stronger effect = lower value 0.979 and 1.02 | S. cerevisiae deletion strains, locus YJL095W, strain BCK1, stronger effect = lower value 1.02 and 1.05 and 1.06 | S. cerevisiae deletion strains, locus YJL134W, strain LCB3, stronger effect = lower value 0.982 and 1.01 | S. cerevisiae deletion strains, locus YJL168C, strain set2, stronger effect = lower value 0.98 and 1.01 | S. cerevisiae deletion strains, locus YJL187C, strain SWE1 (second series), stronger effect = lower value 0.991 and 1.02 | S. cerevisiae deletion strains, locus YJR043C, strain POL32, stronger effect = lower value 0.975 and 0.987 | S. cerevisiae deletion strains, locus YJR066W, strain TOR1, stronger effect = lower value 0.962 | S. cerevisiae deletion strains, locus YJR075W, strain HOC1, stronger effect = lower value 1 and 1.03 | S. cerevisiae deletion strains, locus YKL009W, strain mrt4, stronger effect = lower value 0.988 and 1.01 | S. cerevisiae deletion strains, locus YKL068W, stronger effect = lower value 0.986 and 1 | S. cerevisiae deletion strains, locus YKL085W, strain MDH1 (second series), stronger effect = lower value 0.983 and 0.995 | S. cerevisiae deletion strains, locus YKL085W, strain MDH1, stronger effect = lower value 0.983 and 0.995 | S. cerevisiae deletion strains, locus YKL190W, strain CNB1, stronger effect = lower value 1 and 0.986 | S. cerevisiae deletion strains, locus YKR001C, strain vps1, stronger effect = lower value 0.98 and 1.02 | S. cerevisiae deletion strains, locus YLR039C, strain RIC1, stronger effect = lower value 0.975 and 1.15 | S. cerevisiae deletion strains, locus YLR058C, strain SHM2, stronger effect = lower value 0.984 and 1.02 | S. cerevisiae deletion strains, locus YLR102C, strain apc9, stronger effect = lower value 0.984 and 1.01 | S. cerevisiae deletion strains, locus YLR113W, strain HOG1, stronger effect = lower value 0.937 | S. cerevisiae deletion strains, locus YLR262C, strain YPT6, stronger effect = lower value 0.953 and 1.24 | S. cerevisiae deletion strains, locus YLR268W, strain sec22, stronger effect = lower value 0.977 and 1.02 | S. cerevisiae deletion strains, locus YLR330W, strain CHS5, stronger effect = lower value 0.996 and 1.01 | S. cerevisiae deletion strains, locus YLR342W, strain FKS1 (second series), stronger effect = lower value 0.984 and 0.998 | S. cerevisiae deletion strains, locus YLR371W, strain rom2, stronger effect = lower value 0.97 and 1.02 | S. cerevisiae deletion strains, locus YLR418C, strain cdc73, stronger effect = lower value 0.964 and 0.976 | S. cerevisiae deletion strains, locus YML016C, strain PPZ1, stronger effect = lower value 0.996 and 1 | S. cerevisiae deletion strains, locus YML032C, strain rad52, stronger effect = lower value 0.967 and 0.998 | S. cerevisiae deletion strains, locus YML124C, strain tub3, stronger effect = lower value 0.973 and 1.01 | S. cerevisiae deletion strains, locus YMR078C, strain ctf18, stronger effect = lower value 0.973 and 1.01 | S. cerevisiae deletion strains, locus YMR223W, strain ubp8, stronger effect = lower value 0.975 and 1.01 | S. cerevisiae deletion strains, locus YMR263W, strain SAP30, stronger effect = lower value 1.01 | S. cerevisiae deletion strains, locus YMR307W, strain GAS1, stronger effect = lower value 0.909 and 0.97 | S. cerevisiae deletion strains, locus YNL067W, strain RPL9B, stronger effect = lower value 0.999 and 1.04 | S. cerevisiae deletion strains, locus YNL128W, strain TEP1, stronger effect = lower value 0.994 and 1.02 | S. cerevisiae deletion strains, locus YNL153C, strain GIM3, stronger effect = lower value 0.999 and 1.03 | S. cerevisiae deletion strains, locus YNL183C, strain NPR1, stronger effect = lower value 0.948 | S. cerevisiae deletion strains, locus YNL233W, strain BNI4, stronger effect = lower value 0.994 and 1.06 | S. cerevisiae deletion strains, locus YNL250W, strain rad50, stronger effect = lower value 0.965 and 1 | S. cerevisiae deletion strains, locus YNL271C, strain bni1, stronger effect = lower value 0.975 and 1.01 | S. cerevisiae deletion strains, locus YNL298W, strain CLA4, stronger effect = lower value 0.97 and 1.01 | S. cerevisiae deletion strains, locus YNL307C, strain MCK1, stronger effect = lower value 0.947 and 1.02 | S. cerevisiae deletion strains, locus YNL322C, strain KRE1, stronger effect = lower value 0.998 | S. cerevisiae deletion strains, locus YNR052C, strain pop2, stronger effect = lower value 0.965 and 1.01 | S. cerevisiae deletion strains, locus YOL006C, strain TOP1, stronger effect = lower value 1.01 | S. cerevisiae deletion strains, locus YOL012C, strain htz1 0.925 and 0.987 | S. cerevisiae deletion strains, locus YOL147C, strain pex11, stronger effect = lower value 0.966 and 1.02 | S. cerevisiae deletion strains, locus YOR061W, strain CKA2, stronger effect = lower value 0.998 and 1 | S. cerevisiae deletion strains, locus YOR069W, strain VPS5, stronger effect = lower value 0.995 and 1.01 | S. cerevisiae deletion strains, locus YOR136W, strain idh2, stronger effect = lower value 0.974 and 1.02 | S. cerevisiae deletion strains, locus YOR144C, strain elg1, stronger effect = lower value 0.97 and 1 | S. cerevisiae deletion strains, locus YOR184W, strain ser1, stronger effect = lower value 0.967 and 1.01 | S. cerevisiae deletion strains, locus YOR231W, strain MKK1, stronger effect = lower value 1.04 | S. cerevisiae deletion strains, locus YOR316C, strain cot1, stronger effect = lower value 0.976 and 1.01 | S. cerevisiae deletion strains, locus YPL055C, strain LGE1, stronger effect = lower value 0.999 | S. cerevisiae deletion strains, locus YPL241C, strain CIN2, stronger effect = lower value 0.999 and 1.01 | S. cerevisiae deletion strains, locus YPL256C, strain CLN2, stronger effect = lower value 1.04 | S. cerevisiae deletion strains, locus YPR119W, strain clb2, stronger effect = lower value 0.974 and 1.01 | S. cerevisiae deletion strains, locus YPR141C, strain kar3, stronger effect = lower value 0.969 and 1.01 | S. cerevisiae deletion strains, locus YPR163C, strain tif3, stronger effect = lower value 0.961 and 1.01 | S. cerevisiae deletion strains, locus YPR167C, strain met16, stronger effect = lower value 0.983 and 1.01 | S. cerevisiae deletion strains, strain wtn01, stronger effect = lower value 0.971 and 1.03 | S. cerevisiae strains, strain wild type, stronger effect = lower value 0.994 and 1.01
